Test system: 4T1
Assay: % inhibition of 4T1 cell number vs DMSO control; higher = stronger growth inhibition
Conditions: 1 µM, 3 days
Summary of the method: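 In 96-well imaging plates whose edge wells went unused, 3000 4T1-H2B-GFP mouse breast cancer cells per well were seeded in 2% FBS medium onto plastic, denuded lung matrix, mCAF1 fibroblast-derived matrix, Matrigel (15 μg/mL) or 0.2% gelatin. Sixteen hours on, kinase inhibitors went in at 1 μM final for 3 days before formalin fixation, DAPI staining and imaging on an INCell Analyzer 2200. Counting of GFP-positive nuclei gave cell numbers, from which percent inhibition relative to control was derived.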

[1] = substrate: lung fibroblast-derived matrix
[2] = substrate: mCAF1 fibroblast-derived matrix

Structure (SMILES) | % inhibition of 4T1 cell number (substrate: Matrigel) | % inhibition of 4T1 cell number (substrate: gelatin) | % inhibition of 4T1 cell number [1] | % inhibition of 4T1 cell number [2] | % inhibition of 4T1 cell number (substrate: plastic)
COc1ccc(COc2ccc(Cc3cnc(N)nc3N)cc2OC)cc1 [cFMS Receptor Tyrosine Kinase Inhibitor] | -15.7% | -87.3% | 2.62% | 11.3% | -59.7%
N#CCCc1ccc2c(c1)-c1[nH]c3ccc([N+](=O)[O-])cc3c1CC(=O)N2 [Alsterpaullone, 2-Cyanoethyl] | 55.6% | 51.8% | -1.58% | 45.1% | 72.9%
NC(=O)c1ccc2nc(-c3ccc(Oc4ccc(Cl)cc4)cc3)[nH]c2c1 [Chk2 Inhibitor II] | -26.7% | -10.9% | 22.1% | 21.5% | -72.4%
CC[C@H](CO)Nc1nc(NCc2ccccc2O)c2ncn(C(C)C)c2n1 [Olomoucine II] | 13.3% | 23.4% | 19.8% | 13.3% | 23.7%
N#CC(C#N)=C(N)/C(C#N)=C/c1ccc(O)cc1 | -1.44% | 52.7% | -11.6% | 11.4% | 21.1%
NS(=O)(=O)c1ccc(N=Nc2c(O)[nH]c3ccc(Br)cc23)cc1 [Cdk2 Inhibitor II] | 14.7% | 31.6% | -5.54% | 18.1% | -9.24%
O=[N+]([O-])c1ccc(-c2nc(-c3ccc(F)cc3)c(-c3ccncc3)[nH]2)cc1 | -4.18% | 12% | -11.4% | 26.1% | -60.5%
Cn1sc(=O)n(Cc2ccccc2)c1=O [GSK-3b Inhibitor I] | -33.1% | 10.3% | 9.49% | 21.6% | -62.7%
CCCCc1c(-c2ccc(O)cc2)[nH]c2nccnc12 [Aloisine A] | 53.4% | 38% | 1.62% | -3.45% | 48.1%
CN[C@@H]1C[C@H]2O[C@@](C)([C@@H]1OC)n1c3ccccc3c3c4c(c5c6ccccc6n2c5c31)C(=O)N[C@H]4O | 99.4% | 99.2% | 14.1% | 88.8% | 95.5%
COc1cc2ncc(-c3ccccc3)nc2cc1OC | 20.6% | 47% | -16.1% | 27.8% | 39.5%
O=C1c2ccccc2-c2nc3nnnn3nc21 [PDK1/Akt/Flt Dual Pathway Inhibitor] | 99% | 97.3% | -19.8% | 95.4% | 97%
CC(C)(C)c1ccc(S(=O)(=O)Nc2ccc(-n3ccnc3)cc2)cc1 [Stem-Cell Factor/c-Kit Inhibitor, ISCK03] | 40.2% | 60.6% | 90.5% | 7.06% | 39.4%
O=C1NC(=O)C(c2cn(CCCO)c3ncccc23)=C1c1cnccn1 [GSK-3b Inhibitor XI] | 26.7% | 30.4% | 0.393% | 15.6% | 44.6%
CCCC(=O)Oc1ccc2[nH]c(C(=O)c3cc4ccccc4[nH]3)cc2c1 [PDGF Receptor Tyrosine Kinase Inhibitor II] | -18.7% | -112% | -6.16% | 1.3% | -70.2%
COc1cc2ncn(-c3cc(OCc4ccccc4S(C)(=O)=O)c(C#N)s3)c2cc1OC [IKK-3 Inhibitor IX] | -14.6% | -1.27% | 1.67% | 6.5% | -26.7%
CCC(CO)Nc1nc(NCc2ccccc2)c2ncn(C(C)C)c2n1 [Roscovitine, (S)-Isomer] | -4.8% | 59.2% | 1.55% | 29.4% | -6.54%
COc1ccc2c(c1)c(C1=C(c3c[nH]c4ccccc34)C(=O)NC1=O)cn2CCCN(C)C | -19.1% | -76.7% | -27.2% | 11.8% | -63.4%
O=c1c(O)c(-c2ccc(O)c(O)c2)oc2cc(O)c(O)c(O)c12 [Quercetagetin] | 28.5% | 52.6% | -6.29% | 36.1% | 48.4%
O=C1C(Cl)=C(N2C(=O)CCC2=O)C(=O)c2ccccc21 [MEK Inhibitor II] | -30.5% | -13.5% | -5.8% | 50.2% | -66.5%
Cn1cnc2cc3c(Nc4cccc(Br)c4)ncnc3cc21 | 5.46% | -49.9% | -0.216% | -36.5% | -21.9%
COc1cc(SC)ccc1C(=O)N1CCC(Cc2ccccc2)CC1 [p38 MAP Kinase Inhibitor VI, JX401] | -31.1% | 8.59% | -4.09% | 17% | -66.3%
CC(=O)O/N=C1/C(c2c(O)[nH]c3cc(Br)ccc23)=Nc2ccccc21 [GSK-3 Inhibitor X] | -22.6% | 52.7% | -8.8% | 59.3% | 58.1%
CCN(CC)CCNC(=O)c1c(C)[nH]c(/C=C2\C(=O)Nc3ccc(Cl)cc32)c1C | 62.3% | 70% | -10.6% | 52.4% | 74.3%
Cn1c2ccccc2c2c3c(c4c5ccccc5n(CCC#N)c4c21)CNC3=O | 50.9% | 67.2% | -8.31% | 34.5% | 72.7%
O=C1Cc2c([nH]c3ccc(Br)cc23)-c2ccccc2N1 [Kenpaullone] | -24.2% | -0.528% | 23.3% | 25.6% | -48.1%
N#CC(c1ccnc(NCCc2cccnc2)n1)c1nc2ccccc2s1 (stereo not given) [JNK Inhibitor V] | -8.79% | 6.99% | -8.74% | 52.2% | 8.02%

Source: the supplement of paper PMC8269313
